In all, about 360,000 compounds went through this assay and about 11,000 (3.1%) were called active. Roughly 2% stayed inconclusive and do not appear here. The list comes from a sample in which actives are over-represented; it also holds similar structures and randomly drawn compounds. Unmarked numbers belong to inactive results. Cut-off read from the data, not from the text of the source: active = fluorescence intensity above about 16000; inconclusive = no clear call, values can overlap the other calls; inactive = below that.
Experiment: compound fluorescence in toxin protease inhibitor counterscreen, primary screen, artefact control for toxin protease inhibitor project, biochemical, multiplex microsphere, HTS (AID 624483)
Details: compound autofluorescence counterscreen, microsphere flow cytometry; active compounds read high
In the case of `Cc1nc2nc(SCC(=O)Nc3cccc(F)c3)[nH]c2cc1Br`, the fluorescence intensity is reported as 5340. For `COc1ccc(C(=O)N2CCCCC2c2cc(C(=O)Nc3ccccc3)no2)cc1` (configuration not stated), the fluorescence intensity was 3670. For `Cc1cc(C)c2nc(N(CCN(C)C)C(=O)/C=C/c3cccs3)sc2c1`, the fluorescence intensity was 4460. For `O=C1CCCC(O)=C1N=Nc1ccc2ncsc2c1`, the fluorescence intensity was 2580. `O=C(C[n+]1ccc2c(c1)nnn2-c1ccccc1)c1ccc(Cl)cc1` gave a fluorescence intensity of 5380. For `COc1ccc(C(=O)N2CCCN(C)CC2)c(OC)c1`, the fluorescence intensity was 4060. In the case of `CCOc1ncccc1C(=O)N(C)CC(=O)Nc1ccc(F)cc1`, the fluorescence intensity is reported as 2630. For `Cc1nn(-c2ccccc2)c(Cl)c1C(=O)Nc1ccccc1`, the fluorescence intensity was 20900 (active). Work on `COC(=O)c1sccc1NC(=O)CC1C(=O)NCCN1C(=O)Nc1ccc(F)cc1F` (configuration not stated) yielded a fluorescence intensity of 6320. For `O=C(CSc1nnc(COc2ccc(Cl)cc2)n1Cc1ccco1)N1CCNC1=O`, the fluorescence intensity was 5560. Work on `COc1ccc(C2=NO[C@@H]3C(=O)N(Cc4ccccc4)C(=O)[C@H]23)cc1OC` yielded a fluorescence intensity of 8330. For `CCC1(C)Cc2c(sc3nnn(CC(=O)Nc4ccc(Cl)cc4)c(=O)c23)CO1` (configuration not stated), the fluorescence intensity was 22700 (active). `O=C(Nc1ccc2c(c1)CCC2)c1ccc(Br)s1` showed a fluorescence intensity of 4300. With `C=CCn1c(CC(=O)Nc2cccc(OC)c2)nnc1SCC(=O)NC1CCCCC1` the fluorescence intensity was 21000 (active). `CC(Oc1ccc(Cl)cc1)C(=O)OCC(=O)Nc1ncc(Cl)cc1Cl` (configuration not stated) gave a fluorescence intensity of 2090. For `Cn1cccc1C1(C(F)(F)F)NCCNC1=O` (configuration not stated), the fluorescence intensity was 20400 (active). With `Cc1ccc(Nc2cc(=O)n(C3CCCCC3)c(=O)[nH]2)cc1C` the fluorescence intensity was 3080. For `NC(c1csc(NC(=O)Nc2ccccc2Oc2ccccc2)n1)c1ccccc1Cl` (configuration not stated), the fluorescence intensity was 3590. In the case of `CN(Cc1nc2ccccc2s1)C(=O)c1ccc(F)cc1`, the fluorescence intensity is reported as 3850. With `CCOC(=O)C1C(=O)NC(N2CCN(c3ccccc3)CC2)=NC1c1ccco1` (configuration not stated) the fluorescence intensity was 23400 (active). `CN(C)CCCn1c(SCc2ccc(Cl)cc2)nnc1-c1ccncc1` showed a fluorescence intensity of 3820. For `CCn1c(=O)cc(SCC(=O)NCCC2=CCCCC2)c2ccccc21`, the fluorescence intensity was 2540. For `COc1ccc(-c2ccc(C(=O)NCCN3CCOCC3)c3occc23)c(C)c1`, the fluorescence intensity was 3620. With `O=C(C1CC(=O)N(C2CCCC2)C1)N1CCN(c2cccc(C(F)(F)F)c2)CC1` (configuration not stated) the fluorescence intensity was 5860. `O=C1C2(c3ccccc3)CN(CCCO)CC1(c1ccccc1)CN(CCCO)C2` showed a fluorescence intensity of 10600. Work on `COc1cc2ccccc2cc1C(=O)Nc1ccccc1C` yielded a fluorescence intensity of 3900. Compound `CCOC(=O)c1ccn(S(=O)(=O)c2ccc(C)cc2)c1-c1ccccc1` has a fluorescence intensity of 5920. In the case of `NNC(=O)CSc1nnc(-c2ccccc2)n1-c1ccccc1`, the fluorescence intensity is reported as 3710. With `CCC(=O)N1CCC(C)(C(=O)Nc2cc(OC)c(OC)c(OC)c2)C1` (configuration not stated) the fluorescence intensity was 3060. Compound `O=C(O)c1cc(S(=O)(=O)NC2CCCc3ccccc32)ccc1O` (configuration not stated) has a fluorescence intensity of 3070. With `CCOc1cc2[nH]c(=O)n(Cc3ccc(C(=O)NCCCN4CCCC4=O)cc3)c(=O)c2cc1OCC` the fluorescence intensity was 4740. In the case of `O=S(=O)(NCc1cccnc1)c1ccc(Br)s1`, the fluorescence intensity is reported as 23300 (active). Compound `Cc1ccc(S(=O)(=O)N2CCN(C)CC2)cc1C(=O)NC1CCCCC1` has a fluorescence intensity of 4410. Work on `COCCNC(=O)c1ccc(Cn2c(SCC(=O)NCC3CCCO3)nc3ccc(Br)cc3c2=O)cc1` (configuration not stated) yielded a fluorescence intensity of 5480. Compound `COC(=O)c1cnn2c(C(F)(F)F)cc(-c3ccco3)nc12` has a fluorescence intensity of 4440. `Cc1cccc(NS(=O)(=O)c2cccc(C(=O)NNC(=O)c3ccccc3O)c2)c1` gave a fluorescence intensity of 3510. In the case of `CC(=O)c1ccc(-n2nnnc2SCC(=O)N2CCN(C(=O)c3ccco3)CC2)cc1`, the fluorescence intensity is reported as 2310. With `Cn1cc(CCC(=O)NCc2ccc3c(c2)OCO3)c2ccccc21` the fluorescence intensity was 22500 (active). With `NC(=O)COc1ccc2c3c(c(=O)oc2c1)CCCCC3` the fluorescence intensity was 24300 (active). `CCC(c1nnnn1-c1ccc2c(c1)OCCO2)N1CCN(c2ccc(C(F)(F)F)cn2)CC1` (configuration not stated) showed a fluorescence intensity of 5170. Work on `C=C1C(=O)[C@]23C[C@H]1CCC2[C@@]1(C)C(C[C@@H]3O)[C@](C)(C(=O)O)CC[C@@H]1O` (some centres not stated) yielded a fluorescence intensity of 4260. Compound `COc1ccccc1C1=CC(=O)CCC1` has a fluorescence intensity of 3790. With `COc1ccccc1NC(=O)C1=C(C)Nc2ncnn2C1c1ccc(C)o1` (configuration not stated) the fluorescence intensity was 2690. Work on `OC(c1nnc(-c2ccccc2)o1)c1cccs1` (configuration not stated) yielded a fluorescence intensity of 4160. With `Cc1oc(-c2ccccc2F)nc1CS(=O)(=O)CC(=O)NCCCN(C)C1CCCCC1` the fluorescence intensity was 17000 (active). In the case of `CC1CC(=NNC(=O)C2COc3ccccc3O2)CC(C)(C)C1` (configuration not stated), the fluorescence intensity is reported as 4030. Work on `COC(=O)c1ccc(C(=O)OC)c(NC(=S)N2CCN(c3cc(Cl)ccc3C)CC2)c1` yielded a fluorescence intensity of 2510. For `CC(C)Nc1ncnc2c1ncn2[C@H]1CN(Cc2ccncc2)C[C@@H](CO)O1`, the fluorescence intensity was 2910. In the case of `CCn1c2ccccc2c2cc(NC(=O)C/C(C)=N/NC(=O)c3ccccc3N)ccc21`, the fluorescence intensity is reported as 23100 (active). With `CC(=O)NC(=S)NNC(=O)c1ccc(Br)cc1` the fluorescence intensity was 4310. `COc1cccc(-n2c(=O)c3c(C)c(C(=O)N(C)C)sc3n(CC(=O)NCCc3ccc(OC)c(OC)c3)c2=O)c1` showed a fluorescence intensity of 4050. Work on `CN(C)CCN1CCN(c2cc(-c3cccc(Cl)c3)nc3ccnn23)CC1` yielded a fluorescence intensity of 3570. For `Cc1cccc(N2CCN(C(=O)/C=C/c3ccco3)CC2)c1C`, the fluorescence intensity was 2640. Compound `CCOC(=O)[C@]12CCCC=C1N(Cc1ccc3c(c1)OCO3)C(=O)[C@H](CC(=O)N1CCN(C(=O)c3ccco3)CC1)C2` has a fluorescence intensity of 3930. In the case of `NC(=O)CSc1nnc(NC(=O)c2ccc(Br)o2)s1`, the fluorescence intensity is reported as 5930. `CCc1ccc(C(=O)COC(=O)c2ccco2)cc1` showed a fluorescence intensity of 5070. `CCN(C(=O)COc1cccnc1[N+](=O)[O-])C1CCS(=O)(=O)C1` (configuration not stated) showed a fluorescence intensity of 2480. For `Cc1occc1C(=O)Nc1nnc(C2CCCCC2)s1`, the fluorescence intensity was 22300 (active). For `O=c1c2ccccc2nc(-c2ccc(Cl)cc2Cl)n1-c1ccncc1`, the fluorescence intensity was 18700 (active). In the case of `CN[C@H]1C[C@H]2c3cc(Oc4ccccc4C)ccc3CCN2C(=O)[C@H]1[C@H](C)O`, the fluorescence intensity is reported as 5280. With `Cc1cccc(CN2CCN(C3CN(Cc4cn(Cc5ccccc5F)nn4)S(=O)(=O)C3)CC2)c1` (configuration not stated) the fluorescence intensity was 6290. `OC[C@@H]1CN(Cc2ccc3c(c2)OCO3)C[C@H](n2cnc3c(NCc4ccco4)ncnc32)O1` gave a fluorescence intensity of 3680. For `O=C(CN1CCOCC1)N1CCCc2c1c(=O)oc1ccc(OCc3ccccc3)cc21`, the fluorescence intensity was 22500 (active). `CC1(C(=O)NS(=O)(=O)c2ccccc2)CCN1C(=O)C1CCCCC1` (configuration not stated) gave a fluorescence intensity of 3660. With `O=C(Nc1ccccc1N1CCN(C(=O)c2ccccc2)CC1)c1ccc2c(c1)OCO2` the fluorescence intensity was 23400 (active). In the case of `CCOC(=O)c1ccc(N2C(=O)CC(N3CCC(C(=O)OCC)CC3)C2=O)cc1` (configuration not stated), the fluorescence intensity is reported as 2510. `Cc1ccc(S(=O)(=O)N2CCC(=O)N([C@H](COCc3ccccc3)C(C)C)CC2)cc1` gave a fluorescence intensity of 5310. In the case of `CC(C)(C)OC(=O)N/N=C/c1ccc(C(=O)O)cc1`, the fluorescence intensity is reported as 2640. With `COC(=O)c1[nH]c2ccccc2c1NS(=O)(=O)c1ccc(OC)cc1OC` the fluorescence intensity was 20900 (active). With `CCOc1ccc(C)cc1S(=O)(=O)NC1CCCCCC1` the fluorescence intensity was 5960. `CC(C)Oc1cc(F)ccc1-c1cc(C(=O)Nc2cccc(Cl)c2)[nH]n1` gave a fluorescence intensity of 3940. Compound `O=C1NC[C@H](CCCCN2CCN(CCc3ccccc3)C(=O)C2=O)N(CC2CCCCC2)C1=O` has a fluorescence intensity of 5200. `CCOCCC(=O)Nc1ccc2c(c1)c(=O)n(C)n2-c1ccc2ccccc2c1` showed a fluorescence intensity of 4100. Compound `Cc1ccc(S(=O)(=O)N(C)CC(=O)OCC(=O)N2CC(=O)Nc3ccccc32)cc1` has a fluorescence intensity of 4160. In the case of `CCNc1nc(NC(C)C)nc(N2CC(=O)N(CC(=O)OCC)C2=N)n1`, the fluorescence intensity is reported as 10500. In the case of `Cn1c(=O)c2cc(NC(=O)NCCc3cccs3)ccc2n1Cc1cccc(C(F)(F)F)c1`, the fluorescence intensity is reported as 3800. For `Cc1noc(C)c1C(=O)OCC(=O)N1CCN(S(=O)(=O)c2ccc3ccccc3c2)CC1`, the fluorescence intensity was 4540. Compound `Fc1ccc(-c2ccc(-c3nn4c(-c5ccco5)nnc4s3)o2)cc1` has a fluorescence intensity of 3990. Work on `CCc1nc2ccc(C(=O)Nc3cc(-c4ccccc4)ccc3OC)cn2c1N(CC)CC(=O)N(C)C` yielded a fluorescence intensity of 3600. For `COc1ccccc1CCNC(=O)c1cnccn1`, the fluorescence intensity was 16600 (active). `CC(C)COP(=O)(c1ccc(N(C)C)cc1)C(Nc1ccccc1)c1cccnc1` (configuration not stated) showed a fluorescence intensity of 2300. Work on `CC(Oc1ccc(Cl)cc1)C(=O)Nc1ncccn1` (configuration not stated) yielded a fluorescence intensity of 6780. `CCCNC(=O)C1(C)CCCN(C(=O)c2oc3ccccc3c2C)C1` (configuration not stated) showed a fluorescence intensity of 3630. With `COc1cccc(CN2C(=O)CCC2(C)C(=O)NC2CCCCCC2)c1` (configuration not stated) the fluorescence intensity was 21300 (active). For `CC1(C)OC(=O)C2=C(C[C@@H](C3CCCCC3)O[C@@H]2c2ccc(Cl)cc2)O1`, the fluorescence intensity was 6270. `Nc1nnnn1/N=C/c1cccc(Br)c1` gave a fluorescence intensity of 3440. In the case of `CCn1c(C)nc2cc(C(=O)NNS(=O)(=O)c3ccc(C)cc3C)ccc21`, the fluorescence intensity is reported as 22500 (active). In the case of `COc1ccccc1CNC(=O)C1CCN(S(C)(=O)=O)CC1`, the fluorescence intensity is reported as 8350. Compound `COc1ccc(NC(=O)C2CCN(S(=O)(=O)c3ccc4[nH]c(=O)oc4c3)CC2)c(OC)c1` has a fluorescence intensity of 4520. In the case of `COc1ccc(/C=C2\CCCC3C2=NN(C(=O)c2scnc2C)C3c2ccc(OC)cc2)cc1` (configuration not stated), the fluorescence intensity is reported as 22800 (active). For `COc1ccc(CCNC(=O)COC(=O)/C=C/c2cccs2)cc1OC`, the fluorescence intensity was 3190. `CC(=O)NC(c1ccccc1)c1nc(-c2cccc(C(C)C)c2)cs1` (configuration not stated) gave a fluorescence intensity of 3400.
